The supplement of paper PMC9694430

Legend:
Assay in all cases: thermal shift delta Tm vs DMSO control; higher = stronger stabilization (binding)
Details in all cases: 12.5 µM; protein concentration 2 µM
LOC_OS02G45750-cb003 = tested on: LOC_OS02G45750-cb003
Procedure, shortened: (§1)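 Rice kinase domain constructs, made in E. coli and purified, were placed in 96-well plates at 2 μM in 19.5 μl of 100 mM potassium phosphate pH 7.5, 150 mM NaCl, 10% glycerol and 5 × SYPRO Orange, with compound in DMSO. A temperature ramp from 25°C to 95°C at 0.05°C/s was used for differential scanning fluorimetry. The melting temperature shift is a triplicate mean compared with DMSO-only protein, derived from Boltzmann fits.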

LOC_OS02G54510-cb004 = tested on: LOC_OS02G54510-cb004
Procedure, shortened: as §1

LOC_OS03G04050-cb001 = tested on: LOC_OS03G04050-cb001
Procedure, shortened: as §1

LOC_OS03G12390-cb001 = tested on: LOC_OS03G12390-cb001
Procedure, shortened: as §1

LOC_OS03G27990-cb004 = tested on: LOC_OS03G27990-cb004
Procedure, shortened: as §1

LOC_OS03G50450-cb001 = tested on: LOC_OS03G50450-cb001
Procedure, shortened: as §1

LOC_OS03G50810-cb003 = tested on: LOC_OS03G50810-cb003
Procedure, shortened: as §1

LOC_OS04G35114-cb001 = tested on: LOC_OS04G35114-cb001
Procedure, shortened: as §1

LOC_OS04G38480-cb003 = tested on: T1, LOC_OS04G38480-cb003
T1 sequence (whole entry): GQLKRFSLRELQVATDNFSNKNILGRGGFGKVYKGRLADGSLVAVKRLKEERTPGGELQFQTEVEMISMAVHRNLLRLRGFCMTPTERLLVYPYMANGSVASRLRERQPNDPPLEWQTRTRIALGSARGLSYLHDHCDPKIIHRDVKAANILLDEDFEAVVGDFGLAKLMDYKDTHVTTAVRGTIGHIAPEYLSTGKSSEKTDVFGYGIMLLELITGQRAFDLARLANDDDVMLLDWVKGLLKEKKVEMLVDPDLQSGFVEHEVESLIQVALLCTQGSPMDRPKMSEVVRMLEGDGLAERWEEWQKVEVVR
Procedure, shortened: as §1

LOC_OS04G41100-cb001 = tested on: T2, LOC_OS04G41100-cb001
T2 sequence (whole entry): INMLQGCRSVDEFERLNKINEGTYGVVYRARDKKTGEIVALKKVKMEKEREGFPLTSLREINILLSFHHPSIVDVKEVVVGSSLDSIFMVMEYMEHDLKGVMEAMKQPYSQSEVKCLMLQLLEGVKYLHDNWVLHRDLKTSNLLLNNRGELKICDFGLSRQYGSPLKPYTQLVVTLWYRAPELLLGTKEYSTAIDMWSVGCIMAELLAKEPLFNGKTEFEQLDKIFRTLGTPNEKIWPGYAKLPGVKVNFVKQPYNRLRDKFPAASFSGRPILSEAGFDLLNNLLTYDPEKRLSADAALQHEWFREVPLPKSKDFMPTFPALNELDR
Procedure, shortened: as §1
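Further: purified Escherichia coli-expressed rice kinase domain construct.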

Structure (SMILES) | thermal shift delta Tm (LOC_OS02G45750-cb003) | thermal shift delta Tm (LOC_OS02G54510-cb004) | thermal shift delta Tm (LOC_OS03G04050-cb001) | thermal shift delta Tm (LOC_OS03G12390-cb001) | thermal shift delta Tm (LOC_OS03G27990-cb004) | thermal shift delta Tm (LOC_OS03G50450-cb001) | thermal shift delta Tm (LOC_OS03G50810-cb003) | thermal shift delta Tm (LOC_OS04G35114-cb001) | thermal shift delta Tm (LOC_OS04G38480-cb003) | thermal shift delta Tm (LOC_OS04G41100-cb001)
COc1cc2ncc(-c3ccccc3)nc2cc1OC [Tyrphostin AG 1296] | 4.58 °C | -0.11 °C | 0.13 °C | 0.49 °C | 0.74 °C | 0.48 °C | 1.56 °C | 3.93 °C | 0.73 °C | 0.13 °C
CNc1nc(Nc2cnn([C@H]3CCN(C4COC4)C[C@@H]3F)c2Cl)ncc1C(F)(F)F | 10.5 °C | 0.35 °C | 0.37 °C | 9.14 °C | 2.39 °C | 5.54 °C | 4.12 °C | 4.01 °C | 3.09 °C | 0.6 °C
COc1cc(Nc2c(C#N)cnc3cc(OCCCN4CCN(C)CC4)c(OC)cc23)c(Cl)cc1Cl [Bosutinib (SKI-606)] | 0.12 °C | 0.16 °C | 0.26 °C | 0.07 °C | 0.12 °C | -0.11 °C | -0.09 °C | 0.86 °C | 1.14 °C | 0.53 °C
COc1cc2/c(=N/c3ccc(Br)cc3F)nc[nH]c2cc1OCC1CCN(C)CC1 [Vandetanib (ZD6474)] | 3.64 °C | 0.98 °C | 0.67 °C | 2.45 °C | 2.29 °C | 1.05 °C | 2.26 °C | 8.6 °C | 3.76 °C | 0.73 °C
COc1cc(CCc2cc(NC(=O)c3ccc(N4CC(C)NC(C)C4)cc3)n[nH]2)cc(OC)c1 (configuration not stated) | 7.06 °C | 0.23 °C | 0.27 °C | 1.22 °C | 1.11 °C | 0.29 °C | 4.8 °C | 5.76 °C | 0.62 °C | 1.99 °C
Cc1ccccc1-n1c(Cn2nc(-c3cccc(O)c3)c3c(N)ncnc32)nc2cccc(C)c2c1=O | -2.16 °C | -0.05 °C | -0.24 °C | -0.5 °C | – | 0.05 °C | 0.27 °C | 0.34 °C | – | –
O=C(Nc1nc2cccc(-c3ccc(CN4CCS(=O)(=O)CC4)cc3)n2n1)C1CC1 [Filgotinib (GLPG0634)] | 1.04 °C | 0.58 °C | 0.6 °C | 0.31 °C | 0.64 °C | 1.73 °C | 0.86 °C | 1.37 °C | 1.66 °C | 0.6 °C
COc1cc(N2CCN(C)CC2)ccc1Nc1ncc2c(n1)N(C)c1ccccc1C(=O)N2 | 0.85 °C | 0.32 °C | 0.17 °C | 0.62 °C | 0.11 °C | -0.01 °C | 0.23 °C | 0.35 °C | 1.14 °C | 0.17 °C
C[C@@H]1COCCN1c1cc(C2([S@](C)(=N)=O)CC2)nc(-c2cc[nH]c3nccc2-3)n1 | 0.39 °C | 0.1 °C | 0.32 °C | -0.31 °C | 0.13 °C | 0.46 °C | 0.2 °C | 2.45 °C | 0.68 °C | 0.52 °C
COc1ccc(Cl)cc1NC(=O)Nc1cc(C)nc2ccccc12 | 0.37 °C | 0.12 °C | 0.38 °C | 0.21 °C | 0.52 °C | 0.68 °C | 0.32 °C | 0.93 °C | 0.32 °C | 0.36 °C
C=CC(=O)Nc1cccc(Nc2nc(Nc3ccc(Oc4ccnc(C(=O)NC)c4)cc3)ncc2F)c1 | 0.72 °C | 1.23 °C | 0.77 °C | 2.55 °C | 0.98 °C | 1.34 °C | 2.61 °C | 2.69 °C | 3.42 °C | 0.73 °C
CCCCNc1ncc2c(-c3ccc(CN4CCN(C)CC4)cc3)cn([C@H]3CC[C@H](O)CC3)c2n1 | 18.4 °C | 0.6 °C | 0.12 °C | 8.3 °C | 10.8 °C | 6.64 °C | 10.5 °C | 12.3 °C | 4.63 °C | 0.42 °C
COc1cc2nccc(Oc3ccc(NC(=O)NC4CC4)c(Cl)c3)c2cc1C(N)=O [Lenvatinib (E7080)] | 0.65 °C | 0.49 °C | 0.79 °C | -0.1 °C | 0.31 °C | 0.39 °C | 0.26 °C | 1.09 °C | 0.48 °C | 0.18 °C
CC[C@@H]1C(=O)N(C)c2cnc(Nc3ccc(C(=O)NC4CCN(C)CC4)cc3OC)nc2N1C1CCCC1 | 1.12 °C | 0.21 °C | 0.16 °C | 2.23 °C | -0.16 °C | -0.26 °C | 0.11 °C | 0.67 °C | -0.31 °C | 0.39 °C
CCc1cccc(CC)c1NC(=O)N1Cc2[nH]nc(NC(=O)c3ccc(N4CCN(C)CC4)cc3)c2C1 | 2.47 °C | 0.46 °C | 0.29 °C | 4.75 °C | 0.09 °C | 0.27 °C | 2.53 °C | 4.67 °C | 0.61 °C | 0.62 °C
NC(=O)c1cnc(N[C@@H]2CCCC[C@@H]2N)nc1Nc1cccc(-n2nccn2)c1 | 2.02 °C | 2.55 °C | 0.07 °C | 1.42 °C | 1.98 °C | 3.61 °C | 0.99 °C | 1.31 °C | 0.85 °C | 0.63 °C
O=C(NOCCO)c1ccc2cncn2c1Nc1ccc(I)cc1F | 0.53 °C | 0.01 °C | 0.75 °C | -0.37 °C | 0.29 °C | -0.24 °C | 0.06 °C | -0.73 °C | -1.85 °C | 0.39 °C
CC(C)c1cnn2c(NCc3ccccc3-n3cccn3)nc(OC3CCCNC3)nc12 (configuration not stated) | 0.32 °C | -0.14 °C | 0.32 °C | 0.22 °C | 0.11 °C | 0.09 °C | 0.5 °C | 0.48 °C | 1.13 °C | 0.57 °C
Cc1c(C(=O)Nc2ccc(Oc3ccnc4[nH]cc(-c5ccccc5)c34)c(F)c2)c(=O)n(-c2ccc(F)cc2)n1C | 1.92 °C | -0.32 °C | 0.37 °C | 1.39 °C | 0.47 °C | 0.52 °C | 1.79 °C | 5.04 °C | 3.56 °C | 1.06 °C
CNC(=O)c1cccc(-c2ccc3c(N4CCOC[C@@H]4C)nc(N4CCOC[C@@H]4C)nc3n2)c1 [Vistusertib (AZD2014)] | 0.21 °C | 0.04 °C | 0.18 °C | -0.33 °C | 0.11 °C | 0.09 °C | 0.06 °C | -0.19 °C | 0.96 °C | 0.11 °C
CC(C)c1cnn2c(NCc3ccccc3)cc(NCCCCCCN)nc12 | 0.67 °C | 0.22 °C | 0.33 °C | -0.19 °C | 0.14 °C | 0.34 °C | 0.19 °C | 0.56 °C | -0.44 °C | 0.32 °C
